Screens: PubChem BioAssay, The Scripps Research Institute Molecular Screening Center
This is a sample that favours compounds with a hit; in the whole collection about 2.3% have one here.
M1 ag parental: nonselective activator or artifact in parental CHO-K1 cells. 360,000 tested, 0.48% active. Fluo-8 calcium fluorescence; scaled to maximal ATP response, vehicle zero. activation, % at 3 µM; in the data active = activation above about 15%;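 also: untransfected CHO-K1 host cells lacking M1 receptor as counterscreen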
M1 PAM parental: M1 PAM counterscreen hit in parental CHO-K1 cells. activation, % at 3 µM. 360,000 tested, 0.02% active. AID 602247. ATP EC20, Fluo-8 calcium fluorescence; 0% at ATP EC20, 100% at ATP max;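 active = activation above the run cutoff, the mean activation of all test compounds plus 3 SD, cut at about 40% in these data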;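 also: peak over basal fluorescence ratio in a 140 s read after ATP addition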
CHRM1 antagonist: human CHRM1 antagonism. P11229. CHO-K1 hM1, Fluo-8 calcium fluorescence, ACh EC80 antagonist. inhibition, % at 3 µM. 360,000 tested, 1.3% active. AID 588852;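 active = percent inhibition above its own plate's cutoff, namely the mean of that plate's compound wells plus 3 SD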;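 also: peak over basal fluorescence ratio during 140 s after agonist addition; 0% = ACh EC80 plus DMSO and 100% = DMSO alone without agonist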
Target sequence (P11229 whole entry, looked up): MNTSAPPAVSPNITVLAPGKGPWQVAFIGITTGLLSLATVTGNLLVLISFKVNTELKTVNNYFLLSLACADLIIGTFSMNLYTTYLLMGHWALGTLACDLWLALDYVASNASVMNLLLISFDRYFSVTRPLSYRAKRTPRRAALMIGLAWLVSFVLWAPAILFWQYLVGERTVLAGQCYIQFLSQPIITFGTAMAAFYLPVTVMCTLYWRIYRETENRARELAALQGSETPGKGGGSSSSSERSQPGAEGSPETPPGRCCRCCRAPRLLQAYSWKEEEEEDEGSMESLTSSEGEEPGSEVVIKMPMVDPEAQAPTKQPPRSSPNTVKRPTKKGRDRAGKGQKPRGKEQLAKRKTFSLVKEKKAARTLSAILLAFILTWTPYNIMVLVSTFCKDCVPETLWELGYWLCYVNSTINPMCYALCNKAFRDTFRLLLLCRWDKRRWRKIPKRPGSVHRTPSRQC
M1 PAM: human CHRM1 positive allosteric modulation. CHO-K1 hM1, Fluo-8 calcium fluorescence, ACh EC20; 0% = ACh EC20, 100% = maximal ACh. 360,000 tested, 0.088% active. AID 588819. activation, % at 3 µM. P11229; in the data active = activation above about 19%, passing the limit was not always enough
CHO-K1 Ca antag: nonselective inhibitor or artifact in parental CHO-K1 cells | ATP-induced calcium, Fluo-8 fluorescence | inhibition, % at 3 µM | 360,000 tested, 0.6% active;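 active = inhibition above a per-plate cutoff, the plate's mean sample inhibition plus 3 SD, cut at about 24% in these data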;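 also: 0% = DMSO plus EC80 ATP and 100% = DMSO alone without ATP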
M1 ag: agonists of human M1 muscarinic receptor. P11229. CHO-K1 hM1, Fluo-8 calcium fluorescence, agonist mode; 0% DMSO, 100% acetylcholine EC100. activation, % at 3 µM. 360,000 tested, 0.33% active;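 active = activation above the run's mean compound activation plus 3 SD, cut at about 16% in these data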;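 also: peak over basal fluorescence ratio within a 140 s kinetic read after compound addition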
Starred values were filed as active, the others as inactive; ! = not confirmed by another sample.

SMILES | M1 ag parental | M1 PAM parental | CHRM1 antagonist | M1 PAM | CHO-K1 Ca antag | M1 ag
Cc1cc2cc(CNC(=O)c3ccc(S(=O)(=O)N4CCCC4)cc3)ccc2n1C | 2 | 21 | 73* | -28 | 7 | -11
O=C1NC(=O)/C(=C/C(=O)N2CCOCC2)S1 | 1 | 2 | -3 | -3 | -7 | -5
Cc1ccc([N+](=O)[O-])c(OCCCN2CCC(Cc3ccccc3)CC2)c1 | 9 | -4 | 76* | -29 | -12 | -9
CCCCCCN1C[C@H](O)[C@@H](n2cc(C3CC3)nn2)C[C@@H]1c1ccccc1 | 0 | -2 | 5 | -3 | 9 | -3
CCc1ccc2c(c1)C(=O)C(=O)N2CCS(=O)(=O)c1ccccc1 | 1 | 17 | -5 | 3 | -8 | -3
CC(C)Cn1c(=O)c(C(=O)Nc2ccncc2)c(O)c2ccccc21 | 0 | 19 | 99* | -24 | -8 | -7
CCOc1cccc(-c2c(C(=O)N/N=C/c3ccsc3)nnn2-c2nonc2N)c1 | 2 | 19 | -5 | 16 | -12 | 19*
Cc1nnc(NC(=O)c2ccc3ccccc3n2)s1 | 20* | 13 | 20 | -1 | 5 | -2
Cc1cccc(C)c1NC(=O)CN(Cc1ccccc1)Cc1ccccc1 | 6 | 15 | -24 | 2 | -9 | 18*
O=C(CN(CCc1ccccc1)C(=O)c1csnn1)NCc1ccc(F)cc1 | 4 | -1 | -3 | 1 | -2 | 0
Cc1ccccc1Cc1c(C)nc2nc(SCC(=O)NCCCN3CCCCC3)nn2c1C | 0 | 0 | 51* | -31 | -2 | -13
CC(=O)N1CCN(C(=O)c2[nH]c(C(F)(F)F)nc2-c2ccccc2)CC1 | 1 | 8 | -24 | 3 | -10 | -1
Cc1nc(-c2ccccc2)sc1C(N)=O | 0 | 22 | -21 | 0 | -16 | -3
CC(=O)c1ccccc1NC(=O)C1CCCN(C(=O)c2ccc(Cl)cc2)C1 (stereo unspecified) | 1 | 2 | -6 | 7 | -11 | -6
C=CCN1CN(S(=O)(=O)c2cccc(Cl)c2)c2nc3ccccc3nc21 | 1 | 0 | 8 | -3 | -9 | -2
C/C(=N\NC(N)=S)C1(C)CC2(CC(C)(C)OC2=O)C(=O)O1 (stereo unspecified) | 0 | 1 | -16 | 17 | 3 | -2
NC(=O)c1ccsc1NC(=O)COC(=O)CCOc1ccccc1 | 17* | -13 | 15 | -12 | 2 | 5
Cc1cccc(Nc2ncnc3c2cnn3C)c1 | 0 | -10 | 5 | 6 | 29* | 2
Cc1nc2ccccc2n1Cc1ccc(Cl)cc1 | 9 | -12 | 21 | -18 | 33* | 4
Cc1ccc2c(c1)CCCN2CC(=O)Nc1cc(S(=O)(=O)N2CCCC2)ccc1Cl | 0 | -3 | -9 | -5 | -14 | -8
Cc1ccc(Cl)cc1NC(=O)c1ccc(CSc2nnnn2C)cc1 | 1 | -5 | 11 | -1 | 26* | -4
NCC(c1ccc(Cl)cc1Cl)c1c[nH]c2ccccc12 (stereo unspecified) | 15* | -13 | 9 | 0 | 25* | 3
Cc1cc2nc3n(c2cc1C)CC1CC(C(=O)NCC2CC2)N(C)C31 (stereo unspecified) | 0 | -3 | 42* | -19 | -4 | -11
NC(=O)c1ccc(NC(=O)CN2CCN(Cc3ccccc3)CC2)cc1 | 0 | -8 | -20 | 11 | -14 | -9
O=C(CN1CCCC(O)C1)N1c2ccccc2Sc2ccc(C(F)(F)F)cc21 (stereo unspecified) | 2 | 13 | 99* | -20 | -6 | -6
SMILES | M1 ag parental | M1 PAM parental | CHRM1 antagonist | M1 PAM | CHO-K1 Ca antag | M1 ag
CSC1=NSC2=NC(=O)/C(=C\c3cccs3)C(=N)N12 | 1 | 15 | 0 | 3 | -4 | -6
COc1ccccc1CNCc1ccc(OC)c2ccccc12 | 5 | 5 | -1 | -1 | -6 | 1
O=C(Nc1csc([N+](=O)[O-])c1)Nc1ccccc1Cl | 16* | -10 | 41* | -16 | 27* | 2
Cn1c(CCN2CCOCC2)nc2cc(NC(=O)COc3ccccc3)ccc21 | 0 | -2 | 11 | 5 | 26* | -5
CCOC(=O)c1cnc2ccc(OCC)cc2c1N1CCN(C)CC1 | 1 | 21 | -1 | 2 | -14 | -3
CCCCn1c(=O)nc2n(-c3ccc(Cl)cc3)c3ccccc3cc-2c1=O | -1 | -16 | -4 | -1 | 27* | -5
O=C(NCCc1ccc(Cl)cc1)C1CCCN(c2ncnc3c2nc2n3CCCCC2)C1 (stereo unspecified) | 1 | 7 | -1 | 0 | -14 | -5
COc1ccccc1C1OCC(C)([N+](=O)[O-])CO1 (stereo unspecified) | 1 | 17 | -6 | 3 | -10 | 0
COc1ccc(C(C2C(=O)CC(C)(C)CC2=O)C2C(=O)CC(C)(C)CC2=O)cc1 | 19* | 12 | -1 | 9 | 9 | 0
Cc1[nH]c2ccccc2c1C(=O)C(=O)NCc1nnnn1-c1ccc(F)cc1 | 1 | 2 | -7 | 2 | 3 | -2
CC(=O)c1c(C)[nH]c(C(=O)CN2CCN(S(=O)(=O)c3ccccc3[N+](=O)[O-])CC2)c1C | 19* | 9 | 3 | -13 | -15 | 1
COc1ccc(OC)c2c(C)c(C)[nH]c12 | 2 | 15 | 5 | 1 | -9 | -5
COc1cccc(C(=O)OCC(=O)NCCCc2ccccc2)c1 | -1 | -4 | -9 | 1 | -11 | -6
O=C(Nc1nccs1)c1cccc(NC(=O)C(F)(F)F)c1 | 1 | -4 | -13 | 20 | -3 | 1
Cc1ccc(S(=O)(=O)N2CC3(O)CN(C(=O)OC(C)C)N(C(=O)OC(C)C)CC3(OC(=O)NCc3ccccc3)C2)cc1 (stereo unspecified) | 3 | 8 | 21 | -10 | 3 | -3
CC1CCC(C(C)C)C(OC(=O)C[n+]2cccc(C(N)=O)c2)C1 (stereo unspecified) | -1 | 12 | -14 | -7 | -1 | -6
CNc1nc2c(c(=O)[nH]c(=O)n2C)n1CCCc1ccccc1 | 1 | 3 | -14 | 10 | -12 | -3
CCOC(=O)c1cn(Cc2ccccc2)c2cc(C)nn2c1=O | 1 | 14 | -6 | 0 | -15 | -1
COc1ccc(CN(C)C2c3ccccc3-c3ccccc32)cc1 | 0 | 2 | -8 | 6 | 5 | -7
O=C(Nc1cccc(Cl)c1)Nc1nc(-c2ccc(Cl)cc2)cs1 | 5 | 4 | 30* | -5 | 22 | 3
CCOC(=O)/C=C1\SCC(=O)N1CC(=O)NCCc1ccc(F)cc1 | 17* | 17 | -3 | 10 | 0 | -7
